# Screening results from PubChem BioAssay.
# The list is not random: actives were taken first. Their share in the collection is about 1.1%.
# PKA-R1A act: activators of PKA-R1A complex. P00514+P68181. PKA-R1A dissociation, Cy5-IP20 fluorescence polarization; scaled: DMSO 0%, 113 µM cGMP 100%. activation, % at 11.4 µM. hit rate 0.083% among 340,000. AID 504707;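 active means percent activation above the mean of all tested compounds plus 3 SD, cut at about 19% in these data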;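 further: higher means more PKAc released from R1A so a rise in polarization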
# PKA-R2B act: PKA-R2B complex activation; P22694+P31323; PKA-R2B holoenzyme dissociation, Cy5-IP20 fluorescence polarization; R2B truncated from residue 108, S112A mutant; 0% DMSO only, 100% 113 µM cGMP; activation, % at 11.4 µM; hit rate 0.079% among 340,000; AID 504700;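 active means activation above a cutoff set at the mean over all compounds plus 3 SD, cut at about 18% in these data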;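 further: higher means more holoenzyme dissociation and a rise in polarization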
# Target sequence (P31323 whole entry, looked up, other chains not shown, the tested form may be a part): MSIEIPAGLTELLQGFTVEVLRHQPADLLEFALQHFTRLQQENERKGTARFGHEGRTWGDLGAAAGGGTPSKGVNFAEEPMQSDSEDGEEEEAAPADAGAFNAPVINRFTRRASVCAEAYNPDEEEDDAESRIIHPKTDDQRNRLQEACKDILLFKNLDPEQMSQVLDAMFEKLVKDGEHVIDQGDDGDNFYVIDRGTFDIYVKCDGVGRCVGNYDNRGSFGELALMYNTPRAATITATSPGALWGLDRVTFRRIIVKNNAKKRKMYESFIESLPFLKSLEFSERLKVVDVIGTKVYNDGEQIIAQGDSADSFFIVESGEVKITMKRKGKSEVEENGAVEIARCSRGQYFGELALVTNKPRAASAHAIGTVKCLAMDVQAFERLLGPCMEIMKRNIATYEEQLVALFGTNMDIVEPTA
# MsrA inh: inhibits bovine methionine sulfoxide reductase A; purified bovine MsrA, absorbance read-out; AID 651718; hit rate 0.75% among 360,000; inhibition, % at 15.5 µM
# bovine MsrA act: activators of bovine methionine sulfoxide reductase A; purified bovine MsrA, absorbance read-out; activation, % at 10.6 µM; hit rate 0.3% among 360,000; in the data active means activation above about 7.5%
# MsrA inh confirm: confirmation of bovine MsrA inhibitors; hit rate 41% among 2,300; purified bovine MsrA, absorbance read-out; inhibition, % at 15.5 µM; AID 651822; shares compounds with MsrA inh;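 further: coupled to thioredoxin reductase with NADPH and selenocystamine and DMSO as substrate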
# A number is an active result; n = inactive; x = not tested or not shown. Unless noted, no stated cut-off is given here; in the data, active means inhibition above about 4.5%; inactive means the rest.
SMILES,PKA-R1A act,PKA-R2B act,MsrA inh,bovine MsrA act,MsrA inh confirm
O=[N+]([O-])c1ccc(C2CCCC/C2=N/OCc2ccccc2F)c([N+](=O)[O-])c1 (centres undefined),n,n,9.2,n,6.9
Cc1ccc(C(=O)COC(=O)c2cn(-c3ccccc3)nc2-c2ccccc2)cc1[N+](=O)[O-],n,n,n,n,x
COc1ccc(C=CC(=O)c2ccc(OC)c(OC)c2)cc1O,n,n,4.7,n,n
COc1ccc(-c2cc(C(F)(F)F)n3nc(C(=O)N4CCOCC4)nc3n2)cc1,n,n,7.7,n,4.9
O=C(COC(=O)COc1ccc(Cl)cc1)Nc1ccc(F)c([N+](=O)[O-])c1,n,n,n,n,x
COc1ccc(-c2nnc(-c3cccs3)o2)cc1OC,n,n,5.3,n,n
Cc1nonc1C1CCCN1Cc1cn[nH]c1-c1ccc(-c2ccccc2)cc1 (centres undefined),n,n,29,n,22
O=C(NC(=S)Nc1ccccc1Cl)C1CC1,n,n,7.0,n,n
CC(=O)N1CCN(Cc2nc3cc(NC(=O)c4cccs4)ccc3n2C)CC1,n,n,n,n,x
CC(C)(C)c1ccc(C#C[C@@H]2C=C[C@@H](O)[C@@H](COC(=O)NCc3ccccc3)O2)cc1,x,x,n,x,x
CCCc1c(Cc2cccc(F)c2)ncn1CCc1ccccc1OC,x,x,n,x,x
Nc1[nH]c(C(=O)c2ccccc2)c(-c2cc(F)ccc2Br)c1C(=O)NCCc1c[nH]c2ccccc12,x,x,n,x,x
COC(=O)c1ccc(CN2C(=O)[C@]3(OCCC=C[C@H]3C)c3ccccc32)cc1,x,x,n,x,x
c1ccc2c(c1)nc(N1CCOCC1)c1nnnn12,n,n,7.5,n,13.8
CCN(C)C1CN(Cc2cn(Cc3ccc(F)cc3)nn2)S(=O)(=O)C1 (centres undefined),x,x,n,n,x
O=C(NN=Cc1cc(Br)c(O)c(Br)c1)c1ccccc1NS(=O)(=O)c1cccs1,n,n,6.1,n,n
COCCCNC(=O)C[C@H]1C[C@@]2(C(=O)OC)C(=C[C@H](C(C)(C)C)O[C@@H]2C)N(CCC2=CCCCC2)C1=O,x,x,n,x,x
COC(=O)[C@]12C[C@H](CC(=O)NCC3CCCCC3)C(=O)N(Cc3ccc4c(c3)OCO4)C1=C[C@H](COCc1ccccc1)O[C@@H]2C,x,x,n,x,x
Cc1ccc(N(CC(=O)NC(C)C)C(=O)CCC(=O)Nc2ccccn2)c(C)c1,n,n,n,n,x
Nc1ccc(C(=O)N/N=C2\CCCc3c2[nH]c2ccccc32)cc1,n,n,5.3,n,7.1
Oc1ccc(/C=N/Nc2cc(N3CCOCC3)nc(N3CCOCC3)n2)cc1,n,n,5.8,n,5.7
C#CCN1N=C(c2ccc(C)cc2)CSC1=O,x,x,n,n,x
CCOc1cc(/C=N/N=C2/NC(=O)C(CC(=O)O)S2)ccc1OCc1ccccc1Cl (centres undefined),n,n,6.8,n,4.8
O=C(N/N=C/c1ccnc2ccccc12)c1ccccc1O,n,n,5.6,n,n
C#CC1c2ccccc2CCN1CC=C (centres undefined),x,x,n,x,x
SMILES,PKA-R1A act,PKA-R2B act,MsrA inh,bovine MsrA act,MsrA inh confirm
C/C(CCC(=O)O)=N/Nc1ccc([N+](=O)[O-])cc1[N+](=O)[O-],n,n,13,n,9.8
COCCn1c(/C=C/c2ccccc2)nc2ccccc21,n,n,5.1,n,n
CCc1cc(C(=O)OCC(=O)NCCc2ccccc2)sc1C,n,n,n,n,x
BrC(/C=C\c1ccccc1)=N/Nc1nc(N2CCOCC2)nc(N2CCOCC2)n1,n,n,6.7,n,4.6
COc1ccccc1NS(=O)(=O)c1cc2c3c(c1)CCN3C(=O)CC2,n,n,n,n,x
O=C(Nc1ccc([N+](=O)[O-])cn1)c1ccc(Br)o1,n,n,5.6,n,n
COc1ccc(C(=O)NCC2CCN(C(=O)C(=O)c3cc4ccccc4o3)CC2)c(OC)c1,x,x,n,x,x
CN(C)c1ccc(/C=N/NC(=O)CCCCCNC(=O)c2ccccc2)cc1,n,n,4.8,n,n
CCOC(=O)/C(C#N)=C/Nc1ccsc1C(C)=O,n,n,14,n,7.2
COC(=O)C1=C(C)N(Cc2cccc(C(F)(F)F)c2)C(=NCc2ccccc2C(F)(F)F)NC1c1cccc(C(F)(F)F)c1 (centres undefined),x,x,n,x,x
O=C(/C=C/c1c(Cl)nc2ccccn12)N1CCCCC1,n,n,7.8,n,n
COc1ccc2nc(Nc3ccc4c(c3)OCO4)sc2c1,n,n,n,n,x
Nc1nc2nccc(-c3ccc(Cl)cc3)n2n1,n,n,5.2,n,n
CN(c1cccnc1)c1ccc(NC(=O)Cc2c[nH]c3ccccc23)cc1-c1cccnc1F,x,x,n,x,x
COCCNC(=S)N1CCC(NC(=O)Nc2ccc(C)cc2)CC1,n,n,n,n,x
O=C(O)c1ccc(S(=O)(=O)NN=Cc2c[nH]c3ccccc23)cc1,n,n,n,n,x
O=C(O)c1ccc(N/N=C/c2c[nH]c3ccccc23)cc1,n,n,5.6,n,6.1
CCCCNC(=O)C[C@H]1C[C@@]2(C(=O)OC)C(=C[C@H](COCc3ccccc3)O[C@@H]2C)N(CCC2=CCCCC2)C1=O,x,x,n,x,x
